# Rows were chosen to be rich in hits. Some 9.4% of all compounds tested hit in one or more screens of this group.
# Rab9 prom act: Rab9 promoter activation. Huh7 Rab9 promoter-luciferase reporter, luminescence, 24 h. Potency, µM (titrated, usually from 9.22 µM), usual class: activators. hit rate 2.8% among 320,000. AID 485297; also: nearly all actives have a fitted effect of over 60% in size
#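 Luciferase signal after 10 min detection reagent at ambient indicates Rab9 promoter upregulation; stably transfected Huh7 cells were treated 24 h with compound in DMSO at 37 °C, 5% CO2.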
# FLuc counter: counter-screen for miR-21 project: firefly luciferase inhibitors or activators; AID 588342; P08659; purified FLuc, Km substrates, luminescence inhibition; hit rate 6.9% among 360,000; Potency, µM (doses to about 57.5 µM), actives largely listed as inhibitors; also: nearly all actives have a fitted effect of over 55% in size
# Target sequence (P08659 whole entry, looked up): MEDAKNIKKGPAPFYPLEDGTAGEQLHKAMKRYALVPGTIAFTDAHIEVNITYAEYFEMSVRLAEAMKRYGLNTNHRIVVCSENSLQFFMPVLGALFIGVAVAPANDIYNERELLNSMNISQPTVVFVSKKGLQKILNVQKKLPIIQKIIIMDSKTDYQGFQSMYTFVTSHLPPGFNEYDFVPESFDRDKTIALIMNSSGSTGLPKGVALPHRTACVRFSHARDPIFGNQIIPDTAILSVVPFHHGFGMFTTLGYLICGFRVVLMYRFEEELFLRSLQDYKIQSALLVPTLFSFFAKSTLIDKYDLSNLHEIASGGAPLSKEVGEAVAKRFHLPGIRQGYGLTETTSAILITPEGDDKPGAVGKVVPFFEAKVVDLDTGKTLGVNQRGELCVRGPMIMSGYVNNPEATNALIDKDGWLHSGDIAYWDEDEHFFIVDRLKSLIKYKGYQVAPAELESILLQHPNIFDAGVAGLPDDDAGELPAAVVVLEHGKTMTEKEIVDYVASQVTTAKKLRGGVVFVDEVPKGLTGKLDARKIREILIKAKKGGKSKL
#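 Purified P. pyralis luciferase (10nM final) with 10uM D-luciferin and 10uM ATP (Km levels) in 50mM Tris acetate pH 7.5, 10mM Mg acetate, 0.01% Tween-20, 0.05% BSA; qHTS 6-point titration, ~60 µM downward; luminescence read.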
# NPC1 prom act: NPC1 promoter activation; Huh7 NPC1 promoter luciferase reporter, 24 h; Potency, µM (highest dose often 9.22 µM), actives largely listed as activators; hit rate 2.4% among 320,000; AID 485313; also: nearly all actives have a fitted effect of over 60% in size
#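 Luciferase expression driven by the NPC1 promoter was measured in stably transfected Huh7 cells after a 24 h compound incubation, using a luciferase reagent and a luminescence read.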
# SMN2 splice up: enhancers of SMN2 splice variant expression; HEK293 SMN2-luciferase splicing reporter, luminescence, 30-36 h; Potency, µM (top dose mostly 46.1 µM), actives largely listed as activators; hit rate 2.8% among 210,000; also: nearly all actives have a fitted effect of over 55% in size
#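 HEK293 cells carry an SMN2 minigene-luciferase reporter in which exon 7 inclusion puts luciferase in frame. Cells were seeded at 2000 cells/well, attached for 10-12 hours, then exposed to compounds for 30-36 hours at 37C before ONE-Glo luminescence.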
# ELG1 DNA repair: inhibitors of ELG1-dependent DNA repair in HEK293T cells | Potency, µM (titrated, usually from 46.1 µM), hits mostly inhibitors | hit rate 2.3% among 330,000 | AID 504467 | HEK293T ELG1-luciferase reporter, luminescence, 16 h; DNA damage induced by 5-fluorouridine; also: nearly all actives have a fitted effect of over 55% in size
#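 Cells (2,000 per well) received 5-fluorouridine plus test compound or DMSO and were incubated 16 hr at 37 °C, 5% CO2. Luciferase activity was read by luminescence 30 min after ONE-Glo addition; signal suppression marked inhibition of damage-induced ELG1 function.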
# ELG1 genotoxic: inducers of genotoxicity in HEK293T ELG1-luciferase cells; HEK293T ELG1-luciferase reporter, luminescence, 16 h; Potency, µM (titrated, usually from 46 µM), actives largely listed as activators; hit rate 1.3% among 330,000; also: nearly all actives have a fitted effect of over 60% in size
#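 Cells (2,000/well) expressing the ELG1-luciferase fusion are dosed by pin tool and kept 16 hr at 37 °C, 5% CO2. Signal comes from ONE-Glo luciferase reagent after 30 min at room temperature.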
# Numbers stand for hits; - = inactive; ? = inconclusive; . = not tested or not shown; [ ] = remark or other dose. Calls follow the shape of the dose curve; as a rule, active = well fitted curve in the direction sought with a large enough effect; inconclusive = small, poorly fitted or top-dose-only effect, or another doubt; inactive = no such curve, though single readings can be large; an effect the other way counts as inactive or inconclusive.
SMILES,Rab9 prom act,FLuc counter,NPC1 prom act,SMN2 splice up,ELG1 DNA repair,ELG1 genotoxic
Cc1cccc(/C(N)=N/OC(=O)c2ccc(Br)o2)c1,-,4.3µM,-,?,?,?
COc1cccc(CNC(=O)CSc2nc(=O)n(Cc3ccncc3)c3c2CCC3)c1,-,-,-,.,-,-
COc1ccc(CCNC(=O)C2(c3cccs3)CCOCC2)cc1,.,-,.,.,.,.
CC(=O)Nc1ccc(NC(=O)c2cc(-c3ccc(C)c(C)c3O)n[nH]2)cc1,-,5.4µM,-,.,-,-
c1ccc2[nH]c(CSc3nc4ccccc4s3)nc2c1,-,15µM,-,-,-,-
CCC(=O)NCCc1sc2nc(-c3ccc(OC)cc3)nn2c1C,.,19µM,.,.,.,.
Cc1cccc(NC(=O)Nc2ccc(C)cc2Br)c1,?,?,?,13µM,?,?
O=C(O)CCC(=O)Nc1ccc(-c2nc3ccc(C(=O)c4ccccc4)cc3[nH]2)cc1,-,11µM,-,.,?,-
O=C(c1ccco1)N1CCN(C(c2ccccn2)c2nnnn2C2CCCC2)CC1 (stereo unspecified),?,15µM,?,13µM,?,?
O=C(c1ccc(CS(=O)c2ccccc2Cl)o1)N1CCN(c2ccccn2)CC1 (stereo unspecified),-,-,-,.,?,-
COc1cc(-c2nc(C(N)=O)c3c(n2)n(-c2cccc(C)c2)c(=O)n3C)cc(OC)c1OC,.,-,.,.,.,.
CCCCOc1ccc(C(=O)Nc2ccncc2)cc1,-,?,-,-,?,13µM
CC1CCCC(NC(=O)c2ccc3c(SCC(=O)O)c4c(nc3c2)CCC4)C1C (stereo unspecified),-,17µM,-,.,-,-
Cc1ccn2c(=O)c(C(=O)NCCc3ccc(S(N)(=O)=O)cc3)c(O)nc2c1,.,-,.,-,.,.
c1ccc2cc(OCCOCCOc3ccc4ccccc4c3)ccc2c1,-,-,-,.,-,-
Cn1cnc2c(=O)oc3ccc(S(=O)(=O)Nc4ccc(F)cc4)cc3c21,.,-,.,.,.,.
Cc1ccc(C)c(Nc2c([N+](=O)[O-])c(=O)oc3ccccc23)c1,-,-,-,.,21µM,-
CC(=O)Oc1ccc(C(=O)Nc2ccccc2NC(=O)c2ccc(OC(C)=O)cc2)cc1,-,-,-,.,-,-
C/C(=N\Nc1ccccc1[N+](=O)[O-])c1ccc(N2CCOCC2)cc1,3.2µM,3.4µM,2.8µM,?,?,?
O=S(=O)(c1ccc2c(c1)C(=NO)c1cc(S(=O)(=O)N3CCCCC3)ccc1-2)N1CCCCC1,-,-,-,-,?,-
CC1CCN(C(=O)C2CCN(C(=O)c3cc4sccc4n3Cc3ccc(F)cc3)CC2)CC1,-,-,-,-,16µM,-
Cc1ccc(C)c(N2CCN(C(=O)CCCn3c(=S)[nH]c4cc5c(cc4c3=O)OCO5)CC2)c1,-,-,-,-,9.2µM,-
Cc1csc(N)n1,-,-,-,-,?,-
CSc1ccccc1NC(=O)CN(C)C(=O)c1ccc(NC(=O)c2cccs2)cc1,-,-,-,.,21µM,-
CCCc1cc(=O)[nH]c(Nc2cc(Cl)cc(Cl)c2)n1,.,-,.,-,.,.
SMILES,Rab9 prom act,FLuc counter,NPC1 prom act,SMN2 splice up,ELG1 DNA repair,ELG1 genotoxic
CCOc1ccc(N(CC)S(=O)(=O)N2CCCC(C(=O)Nc3ccc(NC(C)=O)cc3)C2)cc1 (stereo unspecified),.,-,.,.,.,.
CCCn1nnnc1SCC(=O)c1ccc2c(c1)OCCO2,?,12µM,?,-,?,?
O=C(c1ccc(Cl)c(S(=O)(=O)N2CCCC2)c1)N1CCN(c2ccc(F)cc2)CC1,-,-,-,-,20.6µM,-
O=C(CCc1ccccc1)OCCOC(=O)CCc1ccccc1,-,-,-,.,-,-
O=C(NCCCN1CCCC1=O)c1cn(-c2ccccc2)nc1-c1ccccc1,-,11µM,-,.,-,-
CC1=NOC(=O)/C1=C\c1ccc(-c2ccc(Cl)c(C(=O)O)c2)o1,-,19µM,-,-,-,-
CCC(C)NC(=O)C1=CC(c2ccc3c(c2)OCO3)=NS(=O)(=O)N1C (stereo unspecified),.,-,.,.,.,.
CCc1nn(Cc2c(C)cc(C)cc2C)c(=O)c2cc3cc(C)ccc3n12,.,-,.,-,.,.
Cc1cc(Cl)c2oc(C(=O)N3CCN(c4cccc(C)n4)CC3)c(C)c2c1,?,15µM,3.5µM,.,-,?
CC(=O)c1cccc(NC(=O)NC2CCCCCCC2)c1,-,17µM,-,.,?,-
CCCOc1ccc(/C=C/C(=O)N2CCOCC2)cc1,?,15.1µM,2.51µM,.,?,?
CCOC(=O)c1ccc(N/C=C/C(=O)c2ccc(OC)cc2)cc1,-,-,-,-,?,-
Cc1ccc(-c2csc(N)n2)s1,-,15µM,?,-,?,?
CCSc1nnc(NC(=O)[C@@H](NC(=O)c2cc(OC)cc(OC)c2)C(C)C)s1,-,?,-,-,-,-
Cc1snc(SCC(=O)c2ccc(Cl)cc2)c1C#N,?,?,?,-,?,-
Cc1ccc(-c2cc(C(=O)N3CCCCCC3)no2)cc1,0.562µM,1.51µM,0.501µM,.,?,?
COc1ccc2oc(-c3ccc(C)c(NC(=O)c4ccc(N5CCCCC5)c([N+](=O)[O-])c4)c3)nc2c1,.,-,.,-,.,.
O=C(/C=C/c1ccc(-c2ccccc2)cc1)NCc1cccnc1,-,7.6µM,-,.,?,-
Cc1cccc(N2CCN(C(=O)C3CCCN(S(=O)(=O)c4ccc(Br)s4)C3)CC2)c1C (stereo unspecified),.,-,.,-,.,.
Cc1nc(N2CCN(c3ccccn3)CC2)c2c(C)c(C(=O)Nc3ccc(F)cc3Cl)sc2n1,-,?,-,.,?,-
CC1(C)CC(=O)c2ccc(OCc3ccc([N+](=O)[O-])cc3)cc2O1,2.51µM,6.01µM,2.51µM,.,?,?
O=C1NC(c2ccc(Br)cc2)=N/C1=C/c1ccco1,2.51µM,0.601µM,3.55µM,7.08µM,?,?
Clc1cccc(-c2csc(Nc3cccnc3)n2)c1,-,?,-,.,-,-
COc1ccc(OCc2cc(C(=O)NC(C)Cc3ccccn3)no2)c(Cl)c1 (stereo unspecified),-,12µM,-,.,?,-
Cn1ccnc1SCC(=O)c1ccc(O)cc1,?,-,-,.,?,-
SMILES,Rab9 prom act,FLuc counter,NPC1 prom act,SMN2 splice up,ELG1 DNA repair,ELG1 genotoxic
COc1cc(OC)c(NC(=O)N2CCc3cc(S(=O)(=O)N4CCC(C)CC4)ccc32)cc1Cl,.,-,.,-,.,.
Fc1ccccc1-c1cc2ccccc2cn1,-,4.78µM,?,.,?,?
CC1CCCN(C(=O)COC(=O)c2n[nH]c3ccccc23)C1 (stereo unspecified),?,17µM,?,-,?,23µM
O=C(Nc1ccccc1F)N1CCc2ccccc2C1,2.82µM,15.1µM,1.26µM,.,?,18.3µM
Cc1ccc2nc(-c3ccc(NC(=O)Cc4cccs4)cc3)[nH]c2c1,1µM,1.3µM,2µM,2.5µM,?,?
COCc1cc(C)nc2sc3c(=O)n(-c4cc(C)ccc4C)nnc3c12,.,-,.,-,.,.
O=C(Nc1ccc(NC(=O)C23CC4CC(CC(C4)C2)C3)cn1)c1ccco1,-,6µM,1µM,-,?,2.3µM
NS(=O)(=O)c1ccc(N/N=C/c2cn(-c3ccccc3)nc2-c2cccs2)c([N+](=O)[O-])c1,-,-,-,-,-,-

# Screening data deposited in PubChem BioAssay by National Center for Advancing Translational Sciences (NCATS).
